Data published in PubChem BioAssay (NCI).
The panel holds about 83,000 compounds, 20% with a hit somewhere; the sample as a whole holds those more often.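 Single-dose data. Exposure time 48 hours. Values below 10 considered active.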 Activity calls are given as the source filed them.

How the values were obtained:
Assay in all cases: NCI-60 one-dose screen, 48 h (100 = growth as untreated, 0 = no growth, -100 = all killed)
Settings in all cases: 10 µM unless noted
HCT-15 colon = system: HCT-15 colon
HT29 colon = system: HT29 colon
SNB-75 CNS = system: SNB-75 CNS
SNB-19 CNS = system: SNB-19 CNS
U251 CNS = system: U251 CNS
PC-3 prostate = system: PC-3 prostate
SK-MEL-5 melanoma = system: SK-MEL-5 melanoma
UACC-62 melanoma = system: UACC-62 melanoma
LOX IMVI melanoma = system: LOX IMVI melanoma
SK-MEL-28 melanoma = system: SK-MEL-28 melanoma
SK-MEL-2 melanoma = system: SK-MEL-2 melanoma
EKVX NSCLC = system: EKVX NSCLC
SN12C renal = system: SN12C renal
UO-31 renal = system: UO-31 renal
TK-10 renal = system: TK-10 renal
ACHN renal = system: ACHN renal
CAKI-1 renal = system: CAKI-1 renal
A498 renal = system: A498 renal
CCRF-CEM leukemia = system: CCRF-CEM leukemia
MOLT-4 leukemia = system: MOLT-4 leukemia

Measured: growth

O=CCCCOCc1ccccc1
inactive: HCT-15 colon 98.5% | HT29 colon 97.2% | SNB-75 CNS 87.8% | SNB-19 CNS 100% | U251 CNS 104% | PC-3 prostate 95.6% | SK-MEL-5 melanoma 100% | UACC-62 melanoma 95.2% | LOX IMVI melanoma 99% | SK-MEL-28 melanoma 112% | SK-MEL-2 melanoma 104% | EKVX NSCLC 95.6% | SN12C renal 98.8% | UO-31 renal 95% | TK-10 renal 97.7% | ACHN renal 101% | CAKI-1 renal 98.1% | A498 renal 85.8% | CCRF-CEM leukemia 104% | MOLT-4 leukemia 103%

Clc1ccc2nn3c4ccccc4c(OCCN4CCOCC4)nc3c2c1
active: A498 renal 3.87%
inactive: HCT-15 colon 89.8% | HT29 colon 95.5% | SNB-75 CNS 76.8% | SNB-19 CNS 81.1% | U251 CNS 84.5% | PC-3 prostate 92.8% | SK-MEL-5 melanoma 83.7% | UACC-62 melanoma 67.6% | LOX IMVI melanoma 84.2% | SK-MEL-28 melanoma 110% | SK-MEL-2 melanoma 112% | EKVX NSCLC 84.3% | SN12C renal 87.9% | UO-31 renal 49.2% | TK-10 renal 84.8% | ACHN renal 70.7% | CAKI-1 renal 50.4% | CCRF-CEM leukemia 96.2% | MOLT-4 leukemia 95.3%

COc1cc2c3c(c4c5ccccc5[nH]c4c2c(OC)c1OC)C(=O)N(CCN1CCCCC1)C3=O
inactive: SNB-75 CNS 63.5% | SNB-19 CNS 30.1% | PC-3 prostate 31.3% | SK-MEL-5 melanoma 31.7% | UACC-62 melanoma 48.4% | SK-MEL-28 melanoma 52.2% | SK-MEL-2 melanoma 49.4% | EKVX NSCLC 35.1% | SN12C renal 12.6% | UO-31 renal 16.1% | A498 renal 42.4% | MOLT-4 leukemia 12.9%
active: HCT-15 colon -87.2% | HT29 colon -39.6% | U251 CNS -60.3% | LOX IMVI melanoma -92% | TK-10 renal -76.6% | ACHN renal -40.4% | CAKI-1 renal -49% | CCRF-CEM leukemia 3.38%

CC(C)NS(=O)(=O)/N=C1\NC(=O)NC1=C(Cl)Cl
inactive: HCT-15 colon 86.3% | HT29 colon 99% | SNB-75 CNS 104% | SNB-19 CNS 94.3% | U251 CNS 90.6% | PC-3 prostate 94.5% | SK-MEL-5 melanoma 92.8% | UACC-62 melanoma 84.5% | LOX IMVI melanoma 94.8% | SK-MEL-28 melanoma 108% | SK-MEL-2 melanoma 95.6% | EKVX NSCLC 103% | SN12C renal 94.8% | UO-31 renal 102% | TK-10 renal 116% | ACHN renal 113% | CAKI-1 renal 91.6% | A498 renal 116% | CCRF-CEM leukemia 81.4% | MOLT-4 leukemia 87%

C=C1C(=O)O[C@H]2[C@H]1CC/C(COC(=O)/C=C\C(=O)NCc1ccc(Cn3c(=O)sn(CCCCl)c3=O)cc1)=C\CC[C@@]1(C)O[C@@H]21
active: CCRF-CEM leukemia 1.6%
inactive: HCT-15 colon 30.8% | HT29 colon 46.9% | SNB-75 CNS 88.5% | SNB-19 CNS 94.8% | U251 CNS 79.6% | PC-3 prostate 76.9% | SK-MEL-5 melanoma 102% | UACC-62 melanoma 65.1% | LOX IMVI melanoma 64.2% | SK-MEL-28 melanoma 100% | SK-MEL-2 melanoma 83.4% | EKVX NSCLC 94.1% | SN12C renal 64.9% | UO-31 renal 53.1% | TK-10 renal 57.7% | ACHN renal 40.2% | CAKI-1 renal 51.6% | A498 renal 103% | MOLT-4 leukemia 60.7%

Nc1c(C(=O)Nc2cccc3ncccc23)sc2nc3c(cc12)CN(Cc1ccccc1)CC3
inactive: HCT-15 colon 74.2% | HT29 colon 81.7% | SNB-75 CNS 84.2% | SNB-19 CNS 82.3% | U251 CNS 88% | PC-3 prostate 77% | SK-MEL-5 melanoma 19.2% | UACC-62 melanoma 53.5% | LOX IMVI melanoma 88.6% | SK-MEL-28 melanoma 81.7% | SK-MEL-2 melanoma 57.3% | EKVX NSCLC 76.4% | SN12C renal 82.1% | UO-31 renal 70.2% | TK-10 renal 89.4% | ACHN renal 88.6% | CAKI-1 renal 74.1% | A498 renal 72.1% | CCRF-CEM leukemia 69.6% | MOLT-4 leukemia 48.5%

COc1ccc2c(c1)CC[C@@H]1[C@@H]2CC[C@]2(C)c3c(cc(C#N)c4c3sc3ccccc34)C[C@@H]12
inactive: HCT-15 colon 104% | HT29 colon 100% | SNB-75 CNS 86% | SNB-19 CNS 104% | U251 CNS 104% | PC-3 prostate 85.5% | SK-MEL-5 melanoma 95.9% | UACC-62 melanoma 99.5% | LOX IMVI melanoma 96.8% | SK-MEL-28 melanoma 110% | SK-MEL-2 melanoma 109% | EKVX NSCLC 103% | SN12C renal 104% | UO-31 renal 85% | TK-10 renal 107% | ACHN renal 105% | CAKI-1 renal 103% | A498 renal 109% | CCRF-CEM leukemia 82.3% | MOLT-4 leukemia 92.1%

O=C(Cc1ccc(/C=C/C(=O)c2ncc[nH]2)cc1)Nc1cc(F)c(F)c(F)c1
inactive: HCT-15 colon 11.9% | HT29 colon 18.1% | SNB-75 CNS 44.8% | SNB-19 CNS 43.4% | PC-3 prostate 48.2% | SK-MEL-5 melanoma 97.7% | UACC-62 melanoma 74.5% | SK-MEL-28 melanoma 103% | SK-MEL-2 melanoma 114% | EKVX NSCLC 92.7% | SN12C renal 56.2% | UO-31 renal 46.7% | TK-10 renal 87.5% | ACHN renal 93.2% | CAKI-1 renal 56.2% | A498 renal 84.8% | CCRF-CEM leukemia 20.3% | MOLT-4 leukemia 26.7%
active: U251 CNS 8.91% | LOX IMVI melanoma -3.1%

CCOC(=O)c1nnn(-c2no[n+]([O-])c2-c2ccc(OC)cc2)c1COc1cccc2cccnc12
active: HT29 colon 3.79% | SK-MEL-5 melanoma -22.4% | UACC-62 melanoma 8.44% | LOX IMVI melanoma -43.1% | SK-MEL-2 melanoma 3.57% | SN12C renal 3.95% | CCRF-CEM leukemia 4.84%
inactive: HCT-15 colon 22.2% | SNB-75 CNS 73.1% | SNB-19 CNS 25.2% | U251 CNS 14.9% | PC-3 prostate 34.2% | SK-MEL-28 melanoma 58.2% | EKVX NSCLC 44.8% | UO-31 renal 34.3% | TK-10 renal 33.2% | ACHN renal 21.8% | CAKI-1 renal 24.1% | A498 renal 103% | MOLT-4 leukemia 10%

Cn1c2ccccc2c2c3c(c4c5cc(Br)ccc5n(C)c4c21)C(=O)N(O)C3=O
active: U251 CNS 3.06% | SK-MEL-5 melanoma -35.4% | UACC-62 melanoma -4.53% | LOX IMVI melanoma -77.9% | SN12C renal -53.2% | UO-31 renal 2.59% | ACHN renal -23% | CAKI-1 renal -22.4% | CCRF-CEM leukemia -22.2% | MOLT-4 leukemia -21.4%
inactive: HCT-15 colon 21% | HT29 colon 52.6% | SNB-75 CNS 38.9% | SNB-19 CNS 16% | PC-3 prostate 47% | SK-MEL-28 melanoma 54.3% | SK-MEL-2 melanoma 56.3% | EKVX NSCLC 88.5% | TK-10 renal 90.3% | A498 renal 103%

COc1cc(Cc2cc(-c3ccccc3)nn(Cc3ccccc3)c2=O)cc(OC)c1OC
active: MOLT-4 leukemia 5.01%
inactive: HCT-15 colon 29.1% | HT29 colon 32.2% | SNB-75 CNS 61% | SNB-19 CNS 51.7% | U251 CNS 32.9% | PC-3 prostate 22.7% | SK-MEL-5 melanoma 40.2% | UACC-62 melanoma 37.7% | LOX IMVI melanoma 43.7% | SK-MEL-28 melanoma 56.2% | SK-MEL-2 melanoma 38.4% | EKVX NSCLC 14.7% | SN12C renal 40.9% | UO-31 renal 21.6% | TK-10 renal 45.2% | ACHN renal 27.9% | CAKI-1 renal 44.4% | A498 renal 51.1% | CCRF-CEM leukemia 34.8%

CN(C)Cc1cc(C(C)(C)C)cc(Br)c1O
inactive: HCT-15 colon 95.6% | HT29 colon 81.8% | SNB-75 CNS 91.5% | SNB-19 CNS 113% | U251 CNS 107% | PC-3 prostate 90.5% | SK-MEL-5 melanoma 96.1% | UACC-62 melanoma 101% | LOX IMVI melanoma 103% | SK-MEL-28 melanoma 112% | SK-MEL-2 melanoma 113% | EKVX NSCLC 96.8% | SN12C renal 105% | UO-31 renal 98% | TK-10 renal 100% | ACHN renal 108% | CAKI-1 renal 91.6% | A498 renal 90.6% | CCRF-CEM leukemia 116% | MOLT-4 leukemia 110%

CCCCCc1ccc(S(=O)(=O)Nc2ccc3nc(N)oc3c2)cc1
inactive: HCT-15 colon 82.5% | HT29 colon 89.4% | SNB-75 CNS 40.7% | SNB-19 CNS 66.3% | U251 CNS 71.5% | PC-3 prostate 57.2% | UACC-62 melanoma 43.7% | LOX IMVI melanoma 36.3% | SK-MEL-28 melanoma 74.7% | SK-MEL-2 melanoma 101% | EKVX NSCLC 33.2% | SN12C renal 58.8% | UO-31 renal 35.8% | TK-10 renal 84.6% | ACHN renal 60.3% | CAKI-1 renal 51.1% | A498 renal 32.6% | CCRF-CEM leukemia 51.8% | MOLT-4 leukemia 37.1%
active: SK-MEL-5 melanoma 4.66%

O=C(C[C@]1(O)C(=O)Nc2ccc(Br)cc21)c1ccco1
inactive: HCT-15 colon 105% | HT29 colon 101% | SNB-75 CNS 96.1% | SNB-19 CNS 95.6% | U251 CNS 100% | PC-3 prostate 92.6% | SK-MEL-5 melanoma 93.3% | UACC-62 melanoma 90.7% | LOX IMVI melanoma 89.9% | SK-MEL-28 melanoma 117% | SK-MEL-2 melanoma 94.5% | EKVX NSCLC 107% | SN12C renal 90% | UO-31 renal 75.4% | TK-10 renal 125% | ACHN renal 109% | CAKI-1 renal 93.4% | A498 renal 103% | CCRF-CEM leukemia 104% | MOLT-4 leukemia 102%

Cn1cc(-c2nonc2-c2c[nH]c3ccccc23)c2cc(Br)ccc21
active: HT29 colon 8.18%
inactive: HCT-15 colon 18.5% | SNB-75 CNS 46.3% | SNB-19 CNS 49.7% | U251 CNS 29.8% | PC-3 prostate 41.7% | SK-MEL-5 melanoma 48% | UACC-62 melanoma 34.2% | LOX IMVI melanoma 19% | SK-MEL-28 melanoma 60.8% | SK-MEL-2 melanoma 41% | EKVX NSCLC 33.6% | SN12C renal 55% | UO-31 renal 36.8% | TK-10 renal 53.3% | ACHN renal 40.3% | CAKI-1 renal 26.3% | A498 renal 40.3% | CCRF-CEM leukemia 31% | MOLT-4 leukemia 17.8%
